KB-3-1 cytotox: KB-3-1 parental cell cytotoxicity; Potency, µM (top dose mostly 46.1 µM), most hits filed as cytotoxic; KB-3-1 viability, CellTiter-Glo ATP luminescence, 72 h; 400,000 tested, 1.4% active; also: % is scaled to controls: 0 for no effect and ±100 for the full control effect; nearly all actives have a fitted effect of over 60% in size
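KB-3-1 cells, DMEM (no phenol red) + 10% FBS; compound by pin transfer, 72 h, 37 °C. Readout: CellTiter-Glo luminescence after 10 min. Data normalized, curve-fitted.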
HT1080 IDH1KD tx: kills HT-1080 cells with IDH1 knockdown; HT-1080 IDH1 knockdown viability, ATP luminescence, 48 h; Potency, µM (highest dose often 46.1 µM), for inactives: at the top dose activity, negative = toxicity, actives largely listed as cytotoxic; 360,000 tested, 2% active; AID 686971;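 also: 0% = DMSO wells and -100% = cell-free medium wells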
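After a 2 h attachment period, IDH1KD HT-1080 cells took pin-transferred compound for 48 h at 37 °C; ATP-based luminescence after 10 min room-temperature reagent incubation reported viability.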
HT1080-NT tox: kills 2HG-producing HT-1080-NT fibrosarcoma cells; HT-1080-NT fibrosarcoma viability, CellTiter-Glo ATP luminescence, 48 h; 360,000 tested, 1.6% active; Potency, µM (highest dose often 46.1 µM), without a hit: top-dose activity, negative = less viability, most hits filed as cytotoxic; AID 686970;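 also: NT is the 2HG producing partner of a matched IDH1 knockdown line; 0% = DMSO-treated cells and -100% = media-only wells without cells; nearly all actives have a fitted effect of over 55% in size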
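Viability of the 2HG-overproducing fibrosarcoma line after 48 hours of compound exposure at 37 degrees C was determined by luminescence with CellTiter-Glo, and concentration-effect curves were then fitted and categorized.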
KB-V1 MDR tox: kills drug-selected multidrug resistant KB-V1 cells; KB-V1 MDR cells viability, CellTiter-Glo, 72 h; Potency, µM (top dose mostly 46.1 µM), usual class: cytotoxic; 400,000 tested, 3.4% active; also: % is scaled to controls: 0 for no effect and ±100 for the full control effect; nearly all actives have a fitted effect of over 60% in size
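Cells of the MDR subline KB-V1 are plated, dosed with compound at multiple concentrations, and incubated 72 h at 37 degrees C; CellTiter-Glo is then added and luminescence read after 10 min.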
MCF10A rerep: inducers of DNA re-replication in MCF 10A breast cells; MCF 10A DNA re-replication, Hoechst nuclear intensity, 48 h; Potency, µM (doses to about 46.1 µM), for inactives: at the highest dose activity, positive = re-replication, most hits filed as activators; 350,000 tested, 2.9% active; AID 624296; also: % of control where 0% means no effect; nearly all actives have a fitted effect of over 50% in size
SW480 rereplic: induces DNA re-replication in SW480 colon adenocarcinoma cells | SW480 DNA re-replication, Hoechst DNA content imaging, 48 h | Potency, µM (doses to about 46.1 µM), for inactives: at the top dose re-replication activation, hits mostly activators | 340,000 tested, 1.8% active; also: % of control where 0% means no effect; nearly all actives have a fitted effect of over 55% in size
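SW480 cells exposed to compounds for 48 hr at 37 C, 5% CO2, then Hoechst-stained 40 min. Nuclear DNA content imaged by fluorescence scanning (405 nm excitation, 500-530 nm emission); re-replication scored as increased high-intensity nuclei.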
Numbers without * were called inactive; i = inactive; ? = inconclusive; . = no result given; ! = repeats disagree. Rows were chosen to be rich in hits. Some 7.9% of all compounds tested hit in one or more screens of this group. Calls follow the shape of the dose curve; as a rule, active = well fitted curve in the direction sought with a large enough effect; inconclusive = small, poorly fitted or top-dose-only effect, or another doubt; inactive = no such curve, though single readings can be large; an effect the other way counts as inactive or inconclusive. Potency is read from the fitted curve at half-maximal effect.

SMILES	KB-3-1 cytotox	HT1080 IDH1KD tx	HT1080-NT tox	KB-V1 MDR tox	MCF10A rerep	SW480 rereplic
CCN(CC)CCCOC(=O)C(OC(C)C)(c1ccccc1)c1ccccc1	?	?	?	8.2µM*	2%	?
CCCCCCn1c(=O)c(C(=O)Nc2cnccn2)c(O)c2ccccc21	2.1µM*	?	-21%	1.3µM*	?	-5%
CCN1C(=O)NC(=O)/C(=C\c2cn(CC(=O)N3CCCC3)c3ccccc23)C1=O	i	-1%	-8%	i	0%	10%
CCOC(=O)[C@]12Cc3cc4ccccc4cc3[C@H]1N(Cc1ccccc1)C(=O)c1ccccc12	5.2µM*	15µM*	16µM*	?	.	.
COc1ccc(/C=C2\Oc3cc(OC(=O)N4CCOCC4)ccc3C2=O)c(OC)c1	i	1%	1%	i	-3%	?
CCCNc1oc(-c2cccc3ccccc23)nc1C#N	i	-16%	-5%	i	?	-7%
CCOC(=O)c1cnc(N2CC2)nc1N	?	7%	-2%	5.8µM*	?	?
COc1ccc(CN2CCCC(C(=O)c3ccc(Cl)cc3)C2)c(OC)c1 (centres undefined)	?	9.2µM*	?	?	5%	1%
CCCCCN1C(=O)c2cc(OC)ccc2[C@@]2(C(=O)OCC)Cc3cc(Cl)ccc3[C@@H]12	0.65µM*	4.1µM*	2.9µM*	1.6µM*	.	.
CC(=O)OC1CC2(O)C3CCC4CC(O)CCC4(C)C3CCC2(C)C1C1=CC(=O)OC1 (centres undefined)	0.18µM*	0.52µM*	1.3µM*	?	?	1.6µM*
CC[C@]1(C(=O)OC)[C@H]2C(=O)N(Cc3ccccc3)C(=O)[C@H]2[C@H]2CN=C(SCc3ccc(C(=O)OC)cc3)N21	?	-1%	4%	i	-2%	?
C[C@H](CO)N1C[C@H](C)[C@@H](CN(C)Cc2ccc(Cl)c(Cl)c2)Oc2c(NC(=O)c3ccncc3)cccc2C1=O	i	0%	?	i	27%	1%
COC(=O)[C@@]1(Cc2ccccc2)[C@H]2C(=O)N(Cc3ccccc3)C(=O)[C@H]2[C@H]2CN=C(SCc3ccc(C#N)cc3)N21	i	4%	12%	i	5%	?
Oc1ccc(/C=N/NP(=S)(c2ccccc2)c2ccccc2)cc1	i	-11%	-4%	i	7%	-3%
Cc1ccc(C2=NOC(C)(c3nnc(-c4ccccc4)o3)C2)cc1 (centres undefined)	i	7%	7%	?	?	0%
CCOC(=O)[C@]12Cc3cc4ccccc4cc3[C@H]1N(Cc1ccccc1)C(=O)c1cc(OC)ccc12	5.8µM*	15µM*	21µM*	16µM*	.	.
O=c1cc(C(F)(F)F)c2cc3c4c(c2o1)CCCN4CCC3	i	-23%	-28%	i	10µM*	?
Cc1cccc(CNCCc2c[nH]c3ccccc23)c1	?	?	15µM*	i	14%	?
COc1cccc(C(c2nnnn2Cc2ccccc2)N2CCC(n3c(=O)[nH]c4ccccc43)CC2)c1OC (centres undefined)	?	?	21µM*	18µM*	.	.
O=C(Oc1ccc2cc(Br)ccc2c1)N1CCCCCC1	.	.	.	.	?	0%
CC(C)CCOP(=O)(c1ccc(N(C)C)cc1)C(O)c1ccccc1 (centres undefined)	i	2%	-10%	i	-1%	?
COCC(C)N(C(=O)CCl)c1c(C)csc1C (centres undefined)	.	.	.	.	1%	-1%
O=C(Cc1ccc(S(=O)(=O)N2CCCC2)s1)N1CCN(c2ccc(F)cc2)CC1	i	-8%	0%	?	13%	?
CN(C)C(=O)Oc1ccc(OCc2nc3ccccc3[nH]2)cc1	?	6.5µM*	7.3µM*	12µM*	8%	0%
COCCCn1c(N)c(C(=O)Nc2ccccc2)c2nc3ccccc3nc21	?	?	?	i	?	21µM*
SMILES	KB-3-1 cytotox	HT1080 IDH1KD tx	HT1080-NT tox	KB-V1 MDR tox	MCF10A rerep	SW480 rereplic
O=c1c2ccccc2nc(/C=C/c2ccc([N+](=O)[O-])o2)n1-c1ccc(O)cc1	?	2.6µM*	?	?	?	4.6µM*
COc1ccc2cc1Oc1ccc(cc1)C[C@H]1c3cc(c(OC)cc3CCN1C)Oc1c(OC)c(OC)cc3c1[C@H](C2)N(C)CC3	?	15µM*	5.8µM*	16µM*!	?	?
O=C(c1ccc(Cl)cc1)C1CCCN(Cc2ccc3ncccc3c2)C1 (centres undefined)	?	-28%	-23%	4.1µM*	?	-2%
C=CCCC[C@@H]1OC(=O)CNC(=O)C([C@@H](C)CC)NC(=O)[C@@H]2CCCN2C(=O)C([C@@H](C)CC)OC(=O)[C@H](Cc2ccccc2)N(C)C(=O)[C@H](C(C)C)NC(=O)C1(C)C (some centres undefined)	?	?	?	i	.	.
Cc1ccc(C2(O)CC(C)N(C)CC2C)cc1 (centres undefined)	i	8%	12%	i	1%	-6%
O=C(COC(=O)CCc1c[nH]c2ccccc12)Nc1ccc([N+](=O)[O-])cc1	i	18%	11%	i	-82%	-46%
CCC(=NCC1CCCO1)c1c(O)n(Cc2ccccc2)c(=O)[nH]c1=O (centres undefined)	i	7%	7%	4.1µM*	2%	1%
CCCCn1c(=O)c(C(=O)Nc2ccc(C)cn2)c(O)c2ccccc21	i	8%	3%	?	-2%	-3%
Cc1c(NS(=O)(=O)c2ccccc2)ccc([N+](=O)[O-])c1Cl	?	?	2.9µM*	?	21µM*	3%
CCCCCCn1c(=O)c(C(=O)Nc2c(C)n(C)n(-c3ccccc3)c2=O)c(O)c2ccccc21	?	-15%	?	1.6µM*	-9%	-8%
O=C1NC(=O)C(=Cc2ccc(SC3CCCCC3)o2)C(=O)N1	i	?	?	i	21µM*	?
CN1Cc2cnnn2-c2ccccc2C1C#N (centres undefined)	?	?	-11%	i	?	?
O=C1NC(=O)N(c2cccc(Br)c2)C(=O)/C1=C/c1ccsc1	i	23µM*	?	i	7%	10%
O=C(CCn1c(=O)oc2ccccc21)N1CCN(c2ccccc2Cl)CC1	6.5µM*	12µM*	8.2µM*	4.1µM*	9.2µM*	?
CCCNc1nc(-c2cc(C(=O)Nc3ccccc3)on2)cc(C(C)C)n1	?	-3%	-1%	i	14%	-2%

Screening data from PubChem BioAssay.
